Test results taken from PubChem BioAssay AID887 (National Center for Advancing Translational Sciences (NCATS), 2007).
Where “and” joins values, the source holds several entries; their conditions need not be identical. Equal values may be shown once. The campaign covered roughly 74,000 compounds. About 1,100 (1.5%) were called active. Where a call stands in place of a potency, no number is given. Another 5% or so got no clear call; they are omitted. The sample as a whole holds a higher share of actives than the screen did. Unmarked numbers belong to inactive results. The call rests on the fitted dose curve; in most records, active means well fitted inhibition curve with a large enough effect; inconclusive means small, poorly fitted or top-dose-only effect; inactive means no such curve, though single readings can be large or run the other way.

molecular target: Polyunsaturated fatty acid lipoxygenase ALOX15 (Homo sapiens) (UniProt P16050); assay: qHTS Assay for Inhibitors of 15-hLO (15-human lipoxygenase); settings: purified 15hLO-1, xylenol orange hydroperoxide absorbance; series mostly up to 57.1 µM; further: nearly all actives have a fitted effect of over 55% in size
Procedure, shortened: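 Purified human 15hLO-1 (40 nM) in 25 mM Hepes pH 7.5, 0.01% Triton X-100, preincubated 15 min RT with compound, then 50 uM arachidonic acid for 6 min. Hydroperoxide read by ferrous/xylenol orange, 30 min; 573/405 nm absorbance ratio gave progress.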
Potency means the concentration at half of the fitted maximal effect.

Sequence of Polyunsaturated fatty acid lipoxygenase ALOX15 (Homo sapiens) (P16050 whole entry, looked up): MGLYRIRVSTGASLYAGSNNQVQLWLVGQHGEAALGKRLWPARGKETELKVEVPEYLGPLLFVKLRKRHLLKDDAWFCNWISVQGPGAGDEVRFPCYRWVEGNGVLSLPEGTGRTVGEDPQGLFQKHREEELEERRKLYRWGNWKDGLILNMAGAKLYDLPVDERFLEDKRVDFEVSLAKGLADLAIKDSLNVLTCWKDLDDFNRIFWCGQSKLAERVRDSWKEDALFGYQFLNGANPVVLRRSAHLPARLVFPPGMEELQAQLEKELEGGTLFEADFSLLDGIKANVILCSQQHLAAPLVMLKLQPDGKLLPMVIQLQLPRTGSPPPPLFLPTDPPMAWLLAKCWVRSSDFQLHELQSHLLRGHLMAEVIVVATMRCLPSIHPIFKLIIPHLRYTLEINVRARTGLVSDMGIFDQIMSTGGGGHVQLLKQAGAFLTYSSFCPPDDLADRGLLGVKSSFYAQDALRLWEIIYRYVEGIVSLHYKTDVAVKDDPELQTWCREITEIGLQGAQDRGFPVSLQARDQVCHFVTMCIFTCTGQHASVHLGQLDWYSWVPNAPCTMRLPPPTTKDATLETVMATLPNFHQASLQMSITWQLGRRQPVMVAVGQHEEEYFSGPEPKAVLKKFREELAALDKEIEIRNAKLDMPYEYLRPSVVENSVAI

SMILES	Potency	activity change, negative = inhibition
COc1ccc(-c2nnc(SC(C)C#N)o2)cc1 (configuration not stated)	–	inactive
C=C(C)C1CC=C(C)C(O)C1 (configuration not stated)	–	inactive
Oc1cc(O)c2c(c1)OC(c1ccc(O)c(O)c1)C(O)C2 (configuration not stated)	12.6 µM (active)	–
CC(=O)OCC(=O)C1CCC2C3CCC4=CC(=O)CC[C@@]4(C)C3CC[C@]12C (some centres not stated)	–	inactive
COCCCNC(=O)CSc1nc2ccc(N3CCOCC3)cc2c(=O)n1CCc1ccccc1	–	inactive
COc1cccc([C@H](O)Cn2cc(-c3ccc(CON=C(C)C)cc3)nn2)c1	–	15.5% [at 11.4 µM]
NC1(C(=O)OCc2ccccc2)CCCC1	–	-11.8% [at 11.4 µM]
Nc1nc2[nH]c(=O)c(=O)[nH]c2c(=O)[nH]1	–	inactive
CC1=C(/C=C/C(C)=C/C=C/C(C)=C/C=C/C=C(C)/C=C/C=C(C)/C=C/C2=C(C)CCCC2(C)C)C(C)(C)CCC1	–	inactive
CC1(C)OC2CC3C4CCC5=CC(=O)CCC5(C)C4(F)C(O)CC3(C)[C@]2(C(=O)CCl)O1 (some centres not stated)	–	inactive
Cc1ccc(C(C(=O)NC2CCCCC2)N(C(=O)c2csnn2)C2CC2)o1 (configuration not stated)	–	inactive
CCCc1[nH]nc2c1C(C1CC=CCC1)C(C#N)=C(N)O2 (configuration not stated)	–	inactive
O=C(O)c1ccc(Cl)c(S(=O)(=O)Nc2ccccc2Cl)c1	–	inactive
CS(=O)(=O)N1CCC2(CC1)CN(Cc1ccccc1)C2	–	inactive
CN1CCC(CNC(=O)c2ccc(-n3c(=O)c(=O)[nH]c4ccccc43)cc2)CC1	–	inactive
CC(C)CCNc1nc(N2CCCC2)c2c(c1C#N)CCN(C)C2	–	inactive
O=C(Nc1cc(N2CCOCC2)ncn1)NC1(C(F)(F)F)Oc2ccc(Cl)cc2O1 (configuration not stated)	5.01 µM (active)	–
CC1CCc2c(sc3c2C2=NS(=O)(=O)CCN2C=N3)C1 (configuration not stated)	–	inactive
Oc1c(Cl)cc(Cl)c(Cl)c1Cc1c(O)c(Cl)cc(Cl)c1Cl	5.01 µM (active)	–
c1cnn(-c2cc(N3CCOCC3)ncn2)c1	–	inactive
CC1OC(OCC2OC(Oc3c(-c4ccc(O)c(O)c4)oc4cc(O)cc(O)c4c3=O)C(O)C(O)C2O)[C@@H](O)C(O)C1O (some centres not stated)	–	inactive

SMILES	Potency	activity change, negative = inhibition
Oc1ccc2c(c1)OCC1c3cc4c(cc3OC21)OCO4 (configuration not stated)	–	inactive
C/C(CCN1CCc2nc(-c3ccccc3)c(-c3ccccc3)cc2C1)=N\O[C@@H](C)c1cn([C@@H]2COC[C@@H]2O)nn1	–	0.588% [at 11.4 µM]
CCCCCCCCCc1ccc(OCCOCCOCCOCCOCCOCCOCCOCCOCCO)cc1	–	inactive
CC(C)[C@H]1CC[C@@H](C)C[C@H]1O	–	inactive
CCCSC1=C(C#N)C(c2ccccc2C)C(C(=O)OC)C(=O)N1 (configuration not stated)	12.6 µM (active)	–
Cc1cccc(-c2cc(=O)c3cc(C)ccc3o2)c1	–	inactive
C=CCn1c(=O)c2ccccc2n2c(SCC(=O)N3CCCc4ccccc43)nnc12	–	inactive
CN(CCOc1ccc(CC2SC(=O)NC2=O)cc1)c1ccccn1 (configuration not stated)	–	inactive
CC(=O)N1CCN(c2ccc(NCc3ccc(C(C)C)cc3)cc2)CC1	12.6 µM (active)	–
CCCN(C/C=C\I)[C@@H]1CCc2cccc(O)c2C1	–	inactive
Cc1c(O)cc(O)c2c(=O)c(-c3ccc(O)cc3)coc12	–	inactive
CC1(C)OC(C(O)(c2ccccc2)c2ccccc2)C(C(O)(c2ccccc2)c2ccccc2)O1 (configuration not stated)	–	14.5% [at 11.4 µM]
O=C(O)C(O)[C@@](O)(Cc1ccc(O)cc1)C(=O)O (some centres not stated)	–	inactive
COC(=O)NC(c1ccccc1)[C@]1(C(C)=O)CCCC1=O (some centres not stated)	–	9.57% [at 11.4 µM]
C/C=C(/C)C(=O)OC1Cc2c(ccc3ccc(=O)oc23)OC1(C)C (configuration not stated)	–	inactive
COc1ccc(OCc2ccc(-c3nc4ccccc4c(=O)n3N)o2)cc1	–	inactive
C=CCSc1nc2c(c(=O)[nH]1)C(C(C)C)C(C#N)=C(N)O2 (configuration not stated)	–	inactive
CC1(C)SC2C(NC(=O)COc3ccccc3)C(=O)N2C1C(=O)O (configuration not stated)	–	inactive
CC1(C)OC2CO[C@]3(COS(N)(=O)=O)OC(C)(C)OC3C2O1 (some centres not stated)	–	inactive
COc1c(C(C)C)oc2cc3oc(=O)ccc3cc12	–	inactive
O=C(Oc1cc(OC(=O)c2ccccc2)c2c(c1)OC(c1ccc(OC(=O)c3ccccc3)c(OC(=O)c3ccccc3)c1)[C@@H](OC(=O)c1ccccc1)C2)c1ccccc1 (some centres not stated)	–	inactive

SMILES	Potency	activity change, negative = inhibition
c1ccc(CSc2nnc(-c3ccco3)n2Cc2ccccc2)cc1	–	inactive
COc1ccc(Oc2ncc3nc(C)c(=O)n(-c4ccccc4)c3n2)cc1	–	inactive
COC(=O)C1=C(C)N(Cc2ccccc2)C2=C3C(=O)N(c4ccccc4)C(=O)C3[C@@](O)(C(=O)OC)C(=O)N2C1c1ccccc1 (some centres not stated)	–	4.96% [at 11.4 µM] and 4.92% [at 11.4 µM]
COc1ccc(OC)c(Nc2nc(-c3ccc(O)c(O)c3)cs2)c1	0.126 µM (active)	–
COc1ccc(-c2nnc(SC(=O)N3c4ccccc4Sc4ccccc43)o2)cc1	3.16 µM (active)	–
CSc1sc(C)cc1C1C(C#N)=C(N)N(c2cccnc2)C2=C1C(=O)CCC2 (configuration not stated)	15.8 µM (active)	–
Cc1ccnc(-n2sc3ccccc3c2=O)n1	20 µM (active)	–
Cc1c(NC(=O)c2cccnc2)c(=O)n(-c2ccccc2)n1C	–	inactive
O=C(OCc1cc2ccccc2[nH]c1=O)c1cccnc1	–	inactive
Cc1cccc2c3c(ccc12)C1=C(C(=O)C3=O)C(C)CO1 (configuration not stated)	–	inactive
CC[C@@H]1Cc2cc(O)ccc2C2=C1c1ccc(O)cc1C[C@H]2CC	10 µM (active)	–
N#CC(C(=O)c1ccc(S(=O)(=O)N2CCCCCC2)cc1)c1nc2ccccc2[nH]1 (configuration not stated)	–	inactive
CC1(C)OC2CC(=O)OC[C@@]23C1CC(=O)[C@]1(C)C3CC[C@@]2(C)C(c3ccoc3)OC(=O)C3O[C@@]321 (some centres not stated)	–	inactive
CC(C)OC(=O)C(C#N)c1nc2ccccc2nc1N1CCN(Cc2ccccc2)CC1 (configuration not stated)	–	inactive
CCOC(=O)CSC1=C(C#N)C(c2ccco2)C(C(=O)OCc2ccccc2)=C(C)N1 (configuration not stated)	–	inactive
Cc1cnc(CNc2cc(-c3c(C)noc3C)ncn2)cn1	–	inactive
CCCCn1c(SCC(=O)NCC2CCCO2)nc2ccc(N3CCOCC3)cc2c1=O (configuration not stated)	12.6 µM (active)	–
COc1c2c(cc3occ(-c4ccc5c(c4)OCO5)c(=O)c13)OC(C)(C)C=C2	–	inactive
CCOC(=O)Cn1c(N)c(C(=O)OC)sc1=S	–	inactive
CC(C)C(c1nnnn1CCc1ccccc1)N1CCN(C(=O)c2ccco2)CC1 (configuration not stated)	–	inactive
